This note sets out measurements from PubChem BioAssay AID991 (National Center for Advancing Translational Sciences (NCATS), 2007).

Calls of active or inactive are those of the source. No rule for the calls is given here.

Microtubule-associated protein tau (Homo sapiens), sequence (P10636 whole entry, looked up): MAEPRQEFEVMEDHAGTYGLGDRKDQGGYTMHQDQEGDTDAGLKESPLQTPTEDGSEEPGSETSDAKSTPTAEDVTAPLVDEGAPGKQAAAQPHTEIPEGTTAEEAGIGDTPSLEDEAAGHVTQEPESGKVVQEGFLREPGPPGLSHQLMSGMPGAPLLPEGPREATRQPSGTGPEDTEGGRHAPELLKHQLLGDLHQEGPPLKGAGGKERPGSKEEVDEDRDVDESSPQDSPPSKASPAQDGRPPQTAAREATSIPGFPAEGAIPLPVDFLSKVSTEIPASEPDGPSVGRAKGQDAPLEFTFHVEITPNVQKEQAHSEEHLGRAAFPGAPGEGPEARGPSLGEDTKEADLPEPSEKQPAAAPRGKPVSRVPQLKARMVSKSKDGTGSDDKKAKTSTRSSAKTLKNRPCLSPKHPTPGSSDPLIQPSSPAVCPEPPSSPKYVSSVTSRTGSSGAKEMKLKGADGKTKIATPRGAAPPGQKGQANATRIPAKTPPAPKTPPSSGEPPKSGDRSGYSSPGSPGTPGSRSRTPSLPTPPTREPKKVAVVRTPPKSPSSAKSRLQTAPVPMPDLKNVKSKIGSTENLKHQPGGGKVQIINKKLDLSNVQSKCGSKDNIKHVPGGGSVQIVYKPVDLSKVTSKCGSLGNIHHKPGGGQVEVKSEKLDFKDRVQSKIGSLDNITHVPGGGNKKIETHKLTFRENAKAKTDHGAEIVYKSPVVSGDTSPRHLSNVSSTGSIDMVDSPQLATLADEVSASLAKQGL

For the first assay, the target named is Microtubule-associated protein tau (Homo sapiens) (UniProt P10636). Nature of the assay: Tau Fibrillization assay. Conditions: His6-htau40 arachidonic acid fibrillization, TEM filament length; at 0.72 µM; stronger effect = lower value. An excerpt:
NIH Molecular Libraries Screening Centers Network [MLSCN] NIH Chemical Genomics Center [NCGC] MLSCN Grant: 1 X01 MH079825-01 Assay Provider: Jeffrey A. Kuret, Ohio State University NCGC Assay Overview: A number of solution-based assays are available for quantifying the amount of aggregated protein, such as fluorescence spectroscopy, sedimentation, and static and laser light scattering. However, none of these methods allows direct visualization of filaments. Transmission electron microscopy (TEM) can complement these solution-based assays by providing information on filament morphology and length distributions. In vitro fibrillization of htau40 was performed in the presence or absence of selected compounds. The resultant filaments were detected after absorption onto formvar and carbon coated grids and examined by TEM. Random digital images of each experimental condition were obtained, imported into imaging software, and quantified for filament length and number.
NCGC Assay Protocol Summary Aggregation of His6-htau40 (5 uM final concentration) in assembly buffer was induced with arachidonic acid (50 uM final concentration) in the presence or absence of selected library compounds. Each compound was tested at IC50 and four times the IC50values as determined by the tau ThS binding assay. After incubation (18 h at 37 degrees Celsius), reactions were diluted 5-fold in distilled water and assayed by transmission electron microscopy as described previously (Necula and Kuret, 2004). […] 28(3), 251-60. Necula, M., Chirita, C. N., and Kuret, J. (2003) J. Biol. Chem. 278, 46674-46680.
On to `CN(C)c1ccc(C(=C2C=CC(=[N+](C)C)C=C2)c2ccc(N(C)C)cc2)cc1`, for which the filament length is 50.3% (active).

Staying with this assay, now noted: His6-htau40 arachidonic acid fibrillization, TEM filament length; at 0.76 µM; stronger effect = lower value.
Consider `Cc1cc(-c2ccc(N=Nc3ccc4c(S(=O)(=O)O)cc(S(=O)(=O)O)c(N)c4c3O)c(C)c2)ccc1N=Nc1ccc2c(S(=O)(=O)O)cc(S(=O)(=O)O)c(N)c2c1O`, for which the filament length is 91.8% (inactive).

The assay is the same for the next values; noted with them: His6-htau40 arachidonic acid fibrillization, TEM filament length; at 4 µM; stronger effect = lower value.
Consider `CN(C)c1ccc(/C=C2/C(=O)Nc3ccccc32)cc1`, for which the filament length is 41.8% (active).

Staying with this assay, now noted: His6-htau40 arachidonic acid fibrillization, TEM filament length; at 6.4 µM; stronger effect = lower value.
Take `N=C1C=CC(=C(c2ccc(N)cc2)c2ccc(N)cc2)C=C1`: the filament length is 50.8% (active).

Still in this assay, the particulars now being: His6-htau40 arachidonic acid fibrillization, TEM filament length; at 8.2 µM; stronger effect = lower value.
Turning to `COc1cccc2c1C(=N)c1c(O)c3c(c(O)c1C2=O)C[C@](O)(C(C)=O)C[C@@H]3O[C@H]1C[C@H](N)[C@@H](O)[C@H](C)O1`, the filament length is 86.9% (inactive).

Still in this assay, the particulars now being: His6-htau40 arachidonic acid fibrillization, TEM filament length; at 8.4 µM; stronger effect = lower value.
`Cc1ccc2nc(-c3ccc(N=Nc4cc(S(=O)(=O)O)c5ccccc5c4O)cc3)sc2c1S(=O)(=O)O`: the filament length is 111% (inactive).

Still in this assay, the particulars now being: His6-htau40 arachidonic acid fibrillization, TEM filament length; filament length at lower concentration; at 0.18 µM; stronger effect = lower value.
For the compound `CN(C)c1ccc(C(=C2C=CC(=[N+](C)C)C=C2)c2ccc(N(C)C)cc2)cc1`, the filament length is 109%.

The assay is the same for the next values; noted with them: His6-htau40 arachidonic acid fibrillization, TEM filament length; filament length at lower concentration; at 0.19 µM; stronger effect = lower value.
In turn, `Cc1cc(-c2ccc(N=Nc3ccc4c(S(=O)(=O)O)cc(S(=O)(=O)O)c(N)c4c3O)c(C)c2)ccc1N=Nc1ccc2c(S(=O)(=O)O)cc(S(=O)(=O)O)c(N)c2c1O` came in with a filament length of 116%.

Staying with this assay, now noted: His6-htau40 arachidonic acid fibrillization, TEM filament length; filament length at lower concentration; at 1 µM; stronger effect = lower value.
Turning to `CN(C)c1ccc(/C=C2/C(=O)Nc3ccccc32)cc1`, the filament length worked out at 94.5%.

The same assay, now with this note: His6-htau40 arachidonic acid fibrillization, TEM filament length; filament length at lower concentration; at 1.6 µM; stronger effect = lower value.
`N=C1C=CC(=C(c2ccc(N)cc2)c2ccc(N)cc2)C=C1`: the filament length came out at 114%.

Staying with this assay, now noted: His6-htau40 arachidonic acid fibrillization, TEM filament length; filament length at lower concentration; at 2.1 µM; stronger effect = lower value.
With `Cc1ccc2nc(-c3ccc(N=Nc4cc(S(=O)(=O)O)c5ccccc5c4O)cc3)sc2c1S(=O)(=O)O`, the filament length was found to be 100%.
Still for that read-out and setting: next, `COc1cccc2c1C(=N)c1c(O)c3c(c(O)c1C2=O)C[C@](O)(C(C)=O)C[C@@H]3O[C@H]1C[C@H](N)[C@@H](O)[C@H](C)O1`: 91.3%.
